Assay results: the supplement of paper PMC4466140

These binders were tested against CaNbp2 (assay: SPOT peptide array binding signal intensity (averaged, normalized) (arbitrary units (background-subtracted, floor 0; scale differs between SH3 domains)); higher = stronger binding of the SH3 domain to the peptide).
Method in brief: (§1)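 Binding signal refers to normalized, background-subtracted spot intensity averaged over replicates, expressed in arbitrary units that differ between domains. GST-fused SH3 domains from four yeast species were incubated at 10 μg/ml overnight at 4°C on cellulose membranes of synthetic 15-mer peptides with cysteines replaced by serines. Bound protein was detected with anti-GST antibody, an HRP anti-mouse secondary and luminol, and quantified with Genespotter.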

| Binder | SPOT peptide array binding signal intensity |
| --- | --- |
| VQPTAAPATPPRHIS | ≤ 0 |

What follows are binders tested against CaRvs167 in the same assay as above.
Method in brief: as §1

| Binder | SPOT peptide array binding signal intensity |
| --- | --- |
| VQPTAAPATPPRHIS | 462 |

What follows are binders tested against CaRvs167-3 in the same assay as above.
Method in brief: as §1

| Binder | SPOT peptide array binding signal intensity |
| --- | --- |
| VQPTAAPATPPRHIS | ≤ 0 |

These binders were tested against CaSho1 in the same assay as above.
Method in brief: as §1

| Binder | SPOT peptide array binding signal intensity |
| --- | --- |
| VQPTAAPATPPRHIS | ≤ 0 |

These binders were tested against CaSla1-D1-D2 in the same assay as above.
Method in brief: as §1

| Binder | SPOT peptide array binding signal intensity |
| --- | --- |
| VQPTAAPATPPRHIS | ≤ 0 |

Each binder was assayed against CaSla1-D3 in the same assay as above.
Method in brief: as §1

| Binder | SPOT peptide array binding signal intensity |
| --- | --- |
| VQPTAAPATPPRHIS | ≤ 0 |

The binders below were run against ScAbp1 in the same assay as above.
Method in brief: as §1

| Binder | SPOT peptide array binding signal intensity |
| --- | --- |
| VQPTAAPATPPRHIS | ≤ 0 |

Each binder was assayed against ScBbc1 in the same assay as above.
Method in brief: as §1

| Binder | SPOT peptide array binding signal intensity |
| --- | --- |
| VQPTAAPATPPRHIS | 1.75 |

Each binder was assayed against ScBem1-D1 in the same assay as above.
Method in brief: as §1

| Binder | SPOT peptide array binding signal intensity |
| --- | --- |
| VQPTAAPATPPRHIS | ≤ 0 |

The binders below were run against ScBzz1-D1 in the same assay as above.
Method in brief: as §1

| Binder | SPOT peptide array binding signal intensity |
| --- | --- |
| VQPTAAPATPPRHIS | ≤ 0 |

Each binder was assayed against ScBzz1-D2 in the same assay as above.
Method in brief: as §1

| Binder | SPOT peptide array binding signal intensity |
| --- | --- |
| VQPTAAPATPPRHIS | ≤ 0 |

Each binder was assayed against ScCyk3 in the same assay as above.
Method in brief: as §1

| Binder | SPOT peptide array binding signal intensity |
| --- | --- |
| VQPTAAPATPPRHIS | ≤ 0 |

These binders were tested against ScFus1 in the same assay as above.
Method in brief: as §1

| Binder | SPOT peptide array binding signal intensity |
| --- | --- |
| VQPTAAPATPPRHIS | ≤ 0 |

These binders were tested against ScHof1 in the same assay as above.
Method in brief: as §1

| Binder | SPOT peptide array binding signal intensity |
| --- | --- |
| VQPTAAPATPPRHIS | 0.5 |

The binders below were run against ScHse1 in the same assay as above.
Method in brief: as §1

| Binder | SPOT peptide array binding signal intensity |
| --- | --- |
| VQPTAAPATPPRHIS | ≤ 0 |

The binders below were run against ScLsb1 in the same assay as above.
Method in brief: as §1

| Binder | SPOT peptide array binding signal intensity |
| --- | --- |
| VQPTAAPATPPRHIS | 14.5 |

These binders were tested against ScLsb2 in the same assay as above.
Method in brief: as §1

| Binder | SPOT peptide array binding signal intensity |
| --- | --- |
| VQPTAAPATPPRHIS | ≤ 0 |

The binders below were run against ScLsb3 in the same assay as above.
Method in brief: as §1

| Binder | SPOT peptide array binding signal intensity |
| --- | --- |
| VQPTAAPATPPRHIS | 6740 |

Each binder was assayed against ScLsb4 in the same assay as above.
Method in brief: as §1

| Binder | SPOT peptide array binding signal intensity |
| --- | --- |
| VQPTAAPATPPRHIS | 1970 |

What follows are binders tested against ScMyo3 in the same assay as above.
Method in brief: as §1

| Binder | SPOT peptide array binding signal intensity |
| --- | --- |
| VQPTAAPATPPRHIS | ≤ 0 |

These binders were tested against ScMyo5 in the same assay as above.
Method in brief: as §1

| Binder | SPOT peptide array binding signal intensity |
| --- | --- |
| VQPTAAPATPPRHIS | ≤ 0 |

These binders were tested against ScNbp2 in the same assay as above.
Method in brief: as §1

| Binder | SPOT peptide array binding signal intensity |
| --- | --- |
| VQPTAAPATPPRHIS | ≤ 0 |

These binders were tested against ScPex13 in the same assay as above.
Method in brief: as §1

| Binder | SPOT peptide array binding signal intensity |
| --- | --- |
| VQPTAAPATPPRHIS | 4 |

What follows are binders tested against ScRvs167 in the same assay as above.
Method in brief: as §1

| Binder | SPOT peptide array binding signal intensity |
| --- | --- |
| VQPTAAPATPPRHIS | 1040 |

These binders were tested against ScSho1 in the same assay as above.
Method in brief: as §1

| Binder | SPOT peptide array binding signal intensity |
| --- | --- |
| VQPTAAPATPPRHIS | 4.75 |

These binders were tested against ScSla1-D1-D2 in the same assay as above.
Method in brief: as §1

| Binder | SPOT peptide array binding signal intensity |
| --- | --- |
| VQPTAAPATPPRHIS | ≤ 0 |

The binders below were run against ScSla1-D3 in the same assay as above.
Method in brief: as §1

| Binder | SPOT peptide array binding signal intensity |
| --- | --- |
| VQPTAAPATPPRHIS | ≤ 0 |

What follows are binders tested against SpAbp1-D1 in the same assay as above.
Method in brief: as §1

| Binder | SPOT peptide array binding signal intensity |
| --- | --- |
| VQPTAAPATPPRHIS | ≤ 0 |

These binders were tested against SpBbc1 in the same assay as above.
Method in brief: as §1

| Binder | SPOT peptide array binding signal intensity |
| --- | --- |
| VQPTAAPATPPRHIS | ≤ 0 |

The binders below were run against SpBzz1-D1 in the same assay as above.
Method in brief: as §1

| Binder | SPOT peptide array binding signal intensity |
| --- | --- |
| VQPTAAPATPPRHIS | ≤ 0 |

These binders were tested against SpBzz1-D2 in the same assay as above.
Method in brief: as §1

| Binder | SPOT peptide array binding signal intensity |
| --- | --- |
| VQPTAAPATPPRHIS | ≤ 0 |

These binders were tested against SpCyk3 in the same assay as above.
Method in brief: as §1

| Binder | SPOT peptide array binding signal intensity |
| --- | --- |
| VQPTAAPATPPRHIS | ≤ 0 |

These binders were tested against SpHof1 in the same assay as above.
Method in brief: as §1

| Binder | SPOT peptide array binding signal intensity |
| --- | --- |
| VQPTAAPATPPRHIS | 0.5 |

What follows are binders tested against SpHof1-2 in the same assay as above.
Method in brief: as §1

| Binder | SPOT peptide array binding signal intensity |
| --- | --- |
| VQPTAAPATPPRHIS | 0.25 |

What follows are binders tested against SpHof1-3 in the same assay as above.
Method in brief: as §1

| Binder | SPOT peptide array binding signal intensity |
| --- | --- |
| VQPTAAPATPPRHIS | 15 |

The binders below were run against SpHse1 in the same assay as above.
Method in brief: as §1

| Binder | SPOT peptide array binding signal intensity |
| --- | --- |
| VQPTAAPATPPRHIS | ≤ 0 |

Each binder was assayed against SpLsb1 in the same assay as above.
Method in brief: as §1

| Binder | SPOT peptide array binding signal intensity |
| --- | --- |
| VQPTAAPATPPRHIS | 2 |

What follows are binders tested against SpLsb4 in the same assay as above.
Method in brief: as §1

| Binder | SPOT peptide array binding signal intensity |
| --- | --- |
| VQPTAAPATPPRHIS | 4010 |

What follows are binders tested against SpMyo1 in the same assay as above.
Method in brief: as §1

| Binder | SPOT peptide array binding signal intensity |
| --- | --- |
| VQPTAAPATPPRHIS | ≤ 0 |

These binders were tested against SpNbp2 in the same assay as above.
Method in brief: as §1

| Binder | SPOT peptide array binding signal intensity |
| --- | --- |
| VQPTAAPATPPRHIS | ≤ 0 |

What follows are binders tested against SpPex13 in the same assay as above.
Method in brief: as §1

| Binder | SPOT peptide array binding signal intensity |
| --- | --- |
| VQPTAAPATPPRHIS | ≤ 0 |

Each binder was assayed against SpRvs167 in the same assay as above.
Method in brief: as §1

| Binder | SPOT peptide array binding signal intensity |
| --- | --- |
| VQPTAAPATPPRHIS | 1620 |

These binders were tested against SpSla1-D1-D2 in the same assay as above.
Method in brief: as §1

| Binder | SPOT peptide array binding signal intensity |
| --- | --- |
| VQPTAAPATPPRHIS | 0.5 |

The binders below were run against SpSla1-D3 in the same assay as above.
Method in brief: as §1

| Binder | SPOT peptide array binding signal intensity |
| --- | --- |
| VQPTAAPATPPRHIS | ≤ 0 |
